In the library only some 21% were active in any assay of this set; here they are far more common.
RORg inh: blocks mouse ROR gamma transcriptional activity | Potency, µM (series often up to 53.6 µM), inactives show top-dose activity change, negative = inhibition, actives largely listed as inhibitors | AID 2551 | Drosophila S2 Gal4-RORgamma UAS-luciferase reporter, 20 h | actives 5.4% (n = 310,000); note: potency is the fitted concentration of half-maximal effect; nearly all actives have a fitted effect of over 60% in size
Target sequence (P51450 whole entry, looked up, the tested form may be a part): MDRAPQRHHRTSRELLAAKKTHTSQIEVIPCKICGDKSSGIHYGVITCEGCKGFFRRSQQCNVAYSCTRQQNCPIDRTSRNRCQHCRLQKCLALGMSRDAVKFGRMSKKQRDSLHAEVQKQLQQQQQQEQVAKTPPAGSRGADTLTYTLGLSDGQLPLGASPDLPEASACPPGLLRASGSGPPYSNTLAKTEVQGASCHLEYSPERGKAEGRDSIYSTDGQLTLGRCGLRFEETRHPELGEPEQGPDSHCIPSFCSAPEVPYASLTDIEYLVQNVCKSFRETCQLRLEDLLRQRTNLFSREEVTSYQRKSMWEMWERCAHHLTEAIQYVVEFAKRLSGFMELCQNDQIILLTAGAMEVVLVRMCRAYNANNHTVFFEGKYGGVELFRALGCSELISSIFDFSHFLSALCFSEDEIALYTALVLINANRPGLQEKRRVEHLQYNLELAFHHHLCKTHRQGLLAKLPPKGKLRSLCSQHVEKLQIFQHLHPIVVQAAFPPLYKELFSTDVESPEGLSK
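Drosophila S2 cells stably expressing Gal4-DBD/mouse RORγ fusion under metallothionein promoter plus UAS-luciferase; compound 1 h, then 700 uM CuSO4 induction for 20 h at ambient temperature; inhibition read as reduced luminescence.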
DT40 TDP1 CPT: growth inhibition of DT40 Tdp1-/-;hTDP1 cells with camptothecin (screen for TDP1 inhibitors) | AID 686979 | Potency, µM (series often up to 46.2 µM), for inactives: at the highest dose activity change, negative = growth inhibition, hits mostly inhibitors | chicken DT40 Tdp1-/-;hTDP1 cells + 20 nM CPT, ATP luminescence, 48 h | actives 12% (n = 420,000); note: potency is the fitted concentration of half-maximal effect; nearly all actives have a fitted effect of over 55% in size
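Chicken DT40 Tdp1-/- cells stably complemented with human TDP1 were seeded at 400 cells/well in medium containing 20 nM camptothecin, exposed to pin-transferred compounds, and grown at 37 °C for at least 48 hr. Viability was read as ATP luminescence.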
DT40 TDP1 no CPT: qHTS for Inhibitors of human tyrosyl-DNA phosphodiesterase 1 (TDP1): qHTS in cells in absence of CPT; AID 686978, 2013; DT40 Tdp1-/- hTDP1 cells, no CPT, ATP luminescence, 48 h; Potency, µM (top dose mostly 46.2 µM), for the others: at the top dose activity change, negative = growth inhibition, hits mostly inhibitors; actives 15% (n = 420,000); note: potency is the fitted concentration of half-maximal effect; nearly all actives have a fitted effect of over 55% in size
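Chicken DT40 Tdp1-/- cells complemented with human TDP1, screened without camptothecin (DMSO vehicle only), 400 cells/well. Compounds pin-transferred, cells incubated at 37 °C for at least 48 hr. Growth read as ATP-dependent luminescence (CellTiter-Glo, 30 min at RT).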
VP16 counter: counter-screen for ROR gamma inhibitors: Gal4-VP16 reporter | Drosophila S2 Gal4-VP16 UAS-luciferase, luminescence, 20 h | Potency, µM (series often up to 53.6 µM), for the others: at the highest dose activity, negative = inhibition, hits mostly inhibitors | actives 3.5% (n = 310,000) | AID 2546;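 note: Gal4-VP16 expression switched on by copper sulfate through the metallothionein promoter; potency is the fitted concentration of half-maximal effect; nearly all actives have a fitted effect of over 50% in size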
ELG1 repair inh: inhibitors of ELG1-dependent DNA repair in HEK293T cells. AID 504467. actives 2.3% (n = 330,000). HEK293T ELG1-luciferase reporter, luminescence, 16 h; DNA damage induced by 5-fluorouridine. Potency, µM (titrated, usually from 46.1 µM), for the others: at the highest dose activity change, negative = inhibition, hits mostly inhibitors; note: potency is the fitted concentration of half-maximal effect; nearly all actives have a fitted effect of over 55% in size
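Step one: seed 2,000 cells per well. Step two: pin-transfer compound or DMSO alongside 5-fluorouridine. Step three: incubate 16 hr, 37 °C, 5% CO2. Step four: add ONE-Glo, wait 30 min, read luminescence.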
IL1B secr inh: inhibitors of inflammasome signaling (IL-1 beta secretion) | AID 743279 | THP-1 LPS/ATP IL-1B secretion, AlphaLISA, 16 h; stronger effect = lower value | actives 4.7% (n = 360,000) | activity change, % at 57.5 µM; in the data active = activity change below about -50%; inconclusive = mostly about -30% to -49%
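THP-1 cells pretreated 1 hr with compounds (up to 57.5 uM final), then stimulated with LPS (250 ng/mL final) plus ATP (1.25 mM final); secreted IL-1B measured by AlphaLISA after 16 hr, decreased signal indicating inhibition.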
Numbers without * were called inactive; ? = inconclusive; · = no result shown; [ ] = dose if it differs, or a comment. Unless noted, calls come from the whole dose curve; as a rule, active = well fitted curve in the direction sought with a large enough effect; inconclusive = small, poorly fitted or top-dose-only effect, or another doubt; inactive = no such curve, though single readings can be large; an effect the other way counts as inactive or inconclusive. % is set by controls: 0 for no effect and ±100 for the full control effect.

SMILES	RORg inh	DT40 TDP1 CPT	DT40 TDP1 no CPT	VP16 counter	ELG1 repair inh	IL1B secr inh
CC1CCN(S(=O)(=O)c2ccc3c(c2)c(=O)c(C(=O)NCc2ccccc2Cl)cn3C)CC1	44%	·	·	-3%	2%	·
CCC(NC(=O)c1cc(COc2ccc(F)cc2Cl)on1)c1ccncc1 (stereo not drawn)	·	23µM*	23µM*	·	?	?
COCCn1c(-c2ccccc2F)n[nH]c1=S	8%	3%	0%	-1%	8%	17
Cc1cc(-c2nc3ncccc3o2)ccc1NC(=O)c1ccc([N+](=O)[O-])o1	·	-4%	2%	·	·	-1
Cc1cc2nc(/C=C/c3nc4cc(C)c(C)cc4[nH]3)[nH]c2cc1C	1%	1%	-21%	1%	?	3
CCOc1cc(C(=O)NC(=S)Nn2cnnc2)cc(OCC)c1OCC	-6%	2%	3%	-17%	0%	31
O=S(=O)(c1ccc(F)cc1)N(CCO)CC(O)Cn1c2ccccc2c2ccccc21 (stereo not drawn)	38%	?	16µM*	-3%	-16%	-4
CCc1nnc(NC(=O)CSc2ccc(-c3nc4ccc(C)cc4[nH]3)cn2)s1	?	?	?	?	?	8
Cn1cc(CN2CCCC(CO)(Cc3cccc(Cl)c3)C2)cn1 (stereo not drawn)	-4%	-21%	?	3%	-4%	-16
CC(C(=O)O)c1ccc(-c2ccccc2)c(F)c1 (stereo not drawn)	31%	-2%	-10%	6%	21%	2
COc1ccc(-c2nc3c(c(SCc4cc(C)ccc4C)n2)Cc2c(CO)cnc(C)c2O3)cc1	·	-4%	-2%	·	·	·
Cc1cc(C)c(CN2CCN(Cc3ccc(C)o3)C(CCO)C2)c(-n2cccn2)c1 (stereo not drawn)	0%	?	23µM*	12%	?	-7
Cc1ccc(NC(=O)Nc2nc3ccccc3s2)cc1NC(=O)Nc1nc2ccccc2s1	21%	?	13µM*	8%	8%	9
Oc1ccc(NCc2ccccc2OCc2ccccc2F)cc1	13µM*	18µM*	16µM*	16µM*	?	-6
CC(C)OCCCNC(=S)Nc1ccc(S(N)(=O)=O)cc1	8%	23µM*	?	35µM*	5%	10
COc1ccc(OC)c(-c2csc(NC(=O)c3ccc(OCC4CCCO4)cc3)n2)c1 (stereo not drawn)	12%	?	?	-12%	6.5µM*	26
O=C(N/N=C/C(Br)=C\c1ccccc1)c1ccco1	-31%	6.5µM*	9.2µM*	6%	?	?
CCn1c(=O)c(C(=O)Nc2nc3ccccc3[nH]2)c(O)c2ccccc21	11µM*	2.9µM*	2.6µM*	8.9µM*	1%	25
Cc1cccc(N2CCN(C(=O)NCc3ccc(Cl)cc3)CC2)c1	-11%	?	21µM*	-8%	-28%	-6
COc1cccc(-n2ccnc2SCC(=O)Nc2ccccc2F)c1	?	0%	-29%	-4%	?	-70*
COc1cc(-c2noc(C)c2C(=O)NCCc2ccccc2)cc(OC)c1OC	·	?	?	·	-2%	3
CS(=O)(=O)Nc1ccc(-c2n[nH]c(=S)n2-c2ccccc2)cc1	?	-11%	?	9%	1%	-3
CCc1c(C)c2ccc(OCC(=O)NCC3CCC(C(=O)O)CC3)cc2oc1=O (stereo not drawn)	-21%	2%	1%	-13%	11%	14
COc1cc(C(=O)NCC(c2cccnc2)N2CCN(C)CC2)cc(OC)c1OC (stereo not drawn)	-1%	-12%	-4%	-9%	0%	10
O=C(NC(Sc1ccc(Cl)cc1)C(=O)O)c1ccccc1 (stereo not drawn)	·	21µM*	?	·	·	-2
SMILES	RORg inh	DT40 TDP1 CPT	DT40 TDP1 no CPT	VP16 counter	ELG1 repair inh	IL1B secr inh
CCOc1ccc(C(=O)Nc2cc(C)ccn2)cc1	8.9µM*	7.3µM*	23µM*	10µM*	?	-9
COc1cccc(-c2nnc3n(Cc4ccc(C)cc4)c(=O)c4ccccc4n23)c1O	·	?	26µM*	·	·	·
CCn1cc(C(=O)O)c(=O)c2cnc(N3CCN(C(=S)Nc4ccc(F)cc4)CC3)nc21	24%	3%	4%	-9%	-1%	-9
O=C(COC(=O)c1ccccc1NCCO)NCc1cccs1	·	-2%	-1%	·	2%	34
COCCCNC(=S)N1CCN(c2ccccc2)CC1	24%	5%	0%	24%	-13%	27
O=C(Cn1cnc2cc([N+](=O)[O-])ccc2c1=O)Nc1ccc2c(c1)OCO2	5%	-10%	3%	-7%	0%	56
Cc1ccc(-c2cc(=O)[nH]c3ccccc23)cc1	·	9.2µM*	7.3µM*	·	·	-4
O=C(NC(=S)N1CCCCCC1)c1cccc([N+](=O)[O-])c1	·	?	16µM*	·	-3%	17
CCOC(=O)c1c(C)oc2nc(C)nc(NCc3ccc(C)cc3)c12	·	-99%	?	·	·	·
O=C(CC(=O)c1ccccc1)Nc1ccccn1	-20%	29%	2%	-3%	?	5
NC(=O)C1CCCN(C(=O)CCC(=O)c2cccs2)C1 (stereo not drawn)	·	12%	9%	·	2%	-4
COc1ccccc1CCn1c(=O)c(-c2ccc(F)c(F)c2)nc2cncnc21	-13%	-3%	-8%	-15%	·	·
CCCc1nc(SCC(=O)N2CCC(Cc3ccccc3)CC2)c2c(=O)n(C)c(=O)n(C)c2n1	?	21µM*	16µM*	-21%	?	16
Cc1ccc(-c2cc(C(=O)N3CCN(c4ncccn4)CC3)c3cc(Br)ccc3n2)o1	-24%	4.1µM*	8.2µM*	?	?	-6
CCCCCn1c(=O)[nH]c2cc(C(=O)NC(C)CC)ccc2c1=O (stereo not drawn)	·	-1%	-1%	·	·	·
COc1ccc(C(=O)Nc2ccc3nc(N4CCN(C)CC4)cc(C)c3c2)c(OC)c1	?	?	?	-24%	2%	-86*
Cn1cc(-c2nc3cnc(N4CCOCC4)nc3n(CCC#N)c2=O)c2ccccc21	22%	-1%	23%	5%	·	·
COc1cc(/C=N/Nc2ccc(Cl)cc2)ccc1OC(=O)c1cccs1	7%	-9%	-27%	1%	?	-1

High-throughput results: PubChem, National Center for Advancing Translational Sciences (NCATS)
